# HP1b chromo inh = HTS for Inhibitors of HP1-beta Chromodomain Interactions with Methylated Histone Tails; AID 540317, 2011; AlphaScreen HP1-beta / biotin-H3K9me3 peptide binding; Potency, µM (doses to about 114 µM), inactives show top-dose activity change, negative = inhibition, usual class: inhibitors; 390,000 tested, 0.56% active; also: potency is read from the fitted curve at half-maximal effect; nearly all actives have a fitted effect of over 70% in size
#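 AlphaScreen: HP1-beta (50 nM) preformed 30 min with biotin-H3(1-18)K9me3 peptide (50 nM) in PBS pH 7.4, 0.01% Tween-20. Compound added for 30 min at RT, then streptavidin donor/nickel chelate acceptor beads (10 ug/mL) for 30 min.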
# PLK1 PBD inh = qHTS for Inhibitors of PLK1-PDB (polo-like kinase 1 - polo-box domain): Primary Screen | Plk1 PBD binding of FITC phosphopeptide, fluorescence polarization | 360,000 tested, 2.8% active | Potency, µM, for inactives: max response, negative = inhibition, usual class: inhibitors | AID 720504, 2013; also: potency is read from the fitted curve at half-maximal effect; series mostly up to about 57 µM; % is scaled to controls: 0 for no effect and ±100 for the full control effect; nearly all actives have a fitted effect of over 65% in size
# PI5P4K alpha inh = qHTS for Inhibitors of phosphatidylinositol 5-phosphate 4-kinase (PI5P4K) | PI5P4Kalpha enzyme, ADP-Glo luminescence, 60 min; hits give low values | max response, % | 330,000 tested, 1.2% active; active = max response of -50% or lower; inconclusive = between -30% and -50%; inactive = -30% or higher; also: value at the top dose of about 77 µM; % is scaled to controls: 0 for no effect and ±100 for the full control effect
#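 Enzyme plus substrate dispensed, test compounds pinned in, then ATP (5 microM final) added. After 60 min at RT, ADP-Glo reagent 1 for 45 min and reagent 2 for 30 min preceded luminescence imaging.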
# G9a block = qHTS Assay for Inhibitors of Histone Lysine Methyltransferase G9a. Histone-lysine N-methyltransferase EHMT2 (Homo sapiens), Q96KQ7. G9a H3K9 monomethylation, AlphaScreen, 2 h. Potency, µM (top dose mostly 102 µM), for the others: at the highest dose activity, negative = inhibition, most hits filed as inhibitors. 350,000 tested, 8.8% active; also: potency is read from the fitted curve at half-maximal effect; % is scaled to controls: 0 for no effect and ±100 for the full control effect; nearly all actives have a fitted effect of over 75% in size
#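 Signal arises when biotinylated H3K9 peptide, once monomethylated, bridges streptavidin donor and antibody-captured acceptor beads. Enzyme at 20 nM was preincubated 15 min with test compounds; peptide 500 nM and SAM 20 uM then reacted for 2 h.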
# JMJD2A Tudor inh = qHTS Assay for Inhibitors of JMJD2A-Tudor Domain; AID 504339, 2011; AlphaScreen JMJD2A-Tudor / H3K4me3 peptide binding; Potency, µM (top dose mostly 114 µM), for inactives: at the top dose activity change, negative = inhibition, actives largely listed as inhibitors; Lysine-specific demethylase 4A (Homo sapiens), O75164; 390,000 tested, 4.4% active; also: potency is read from the fitted curve at half-maximal effect; % is scaled to controls: 0 for no effect and ±100 for the full control effect; nearly all actives have a fitted effect of over 50% in size
# BAZ2B block = qHTS Assay for Inhibitors of BAZ2B. Potency, µM (top dose mostly 114 µM), for the others: at the highest dose activity change, negative = inhibition, most hits filed as inhibitors. 360,000 tested, 4.4% active. AID 504333, 2011. Bromodomain adjacent to zinc finger domain protein 2B (Homo sapiens), Q9UIF8. AlphaScreen BAZ2B-H3K14Ac peptide displacement; also: potency is read from the fitted curve at half-maximal effect; % is scaled to controls: 0 for no effect and ±100 for the full control effect; nearly all actives have a fitted effect of over 60% in size
#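 Complex of BAZ2B and biotin-H3K14Ac (50 nM apiece) forms over 30 min at RT, then faces library compounds up to 110 uM for another 30 min; AlphaScreen beads added, 20 min dark incubation, luminescence read.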
# Numbers without * were called inactive; ? = inconclusive; . = no result shown; ! = not confirmed by another sample; [ ] = dose if it differs, or a comment. Hits are enriched below; roughly 12% of the tested compounds scored in any of these assays. Unless noted, calls follow the shape of the dose curve; as a rule, active = well fitted curve in the direction sought with a large enough effect; inconclusive = small, poorly fitted or top-dose-only effect, or another doubt; inactive = no such curve, though single readings can be large; an effect the other way counts as inactive or inconclusive.
SMILES,HP1b chromo inh,PLK1 PBD inh,PI5P4K alpha inh,G9a block,JMJD2A Tudor inh,BAZ2B block
CN1CC[C@@]2(CCCN(C(=O)c3ccncc3)C2)C1,.,.,.,-20.8%[12.7 µM],.,.
CC(C)(N)Cc1ccc(Cl)cc1,.,.,.,11.7%[59 µM],.,.
O=P1(Oc2ccccc2)CC=CC(COCc2ccccc2)O1 (centres undefined),35.3%,.,.,.,0.7%,.
COc1cc(C(=O)Nc2ccc(Br)cc2C(=O)c2ccccc2Cl)cc(OC)c1OC,11.2%,-11.9%,23.9,-7.0%[59 µM],-19.7%,1.8%
CN(C)CCc1nc2ccccc2c(=O)n1-c1ccccc1,.,.,.,-26.0%[12.7 µM],.,12.2%
CCc1ccc(CNCCc2ccccc2F)cc1,30.8%,-6.6%,1.7,-18.4%[59 µM],-11.3%,1.9%
COc1ccc(CC2NC[C@H](O)[C@H]2OC(C)=O)cc1 (some centres undefined),.,.,.,-10.0%[2.33 µM],.,.
Cc1cc(/C=C2\C(=O)NC(=O)N(c3cccc(F)c3)C2=O)c(C)n1-c1cc(C(=O)O)cc(C(=O)O)c1,-14.1%,?,-81.3*,.,79.4µM*,44.7µM*
Cc1ccc2[nH]c3c(c2c1)CN(C(=O)CN1C[C@H]2C[C@@H](C1)c1cccc(=O)n1C2)CC3,57.9%,-8.0%,5.1,50.1µM*,-25.2%,-27.3%
CC(=O)c1ccc2c(c1)C1C(Cl)C(Sc3ccccc3[N+](=O)[O-])CC1C(C(=O)O)N2 (centres undefined),?,26.7µM*,-28.4,7.94µM*,35.5µM*,10µM*
O=C(O)c1cccc2c1NC(C(=O)O)C1CC(Sc3ccccc3[N+](=O)[O-])C(Cl)C21 (centres undefined),-93.5%,8.44µM*,-67.4*,10µM*,14.1µM*,6.31µM*
O=P(NS(=O)(=O)c1ccccc1)(Oc1ccccc1)Oc1ccccc1,25.0%,-7.7%,.,56.2µM*,?,-39.0%
CN(N)N=Nc1nc2c([nH]1)c(=O)n(C)c(=O)n2C,17.1%,-27.8%,1.6,2.24µM*,79.4µM*,-18.5%
S=c1[nH]nc(-c2ccco2)n1/N=C/c1cccs1,-8.5%,-14.8%,4.1,1.26µM*,39.8µM*,-32.9%
CCN1/C(=C\C=C\C2=[N+](CC)c3ccccc3C2(C)C)C(C)(C)c2ccccc21,?,95.3%,?,?,?,11.2µM*
CC1=NNC(=O)C1C(c1ccc(F)cc1)C(C#N)C#N (centres undefined),23.2%,29.9µM*,-20.2,.,-23.2%,.
C[N+]1(C)[C@@H]2CC[C@H]1CC(OC(=O)C(c1ccccc1)c1ccccc1)C2 (some centres undefined),31.0%,21.2µM*,-5.4,?,?,-17.8%
COC(=O)C1=C(c2ccc(C(C)=O)cc2)C[C@@H]2CC[C@H]1N2C(=O)NCc1ccco1,21.6%,-7.7%,-5.1,4.1%[0.501 µM],-27.5%,-10.5%
CNCCc1ccc(O)c(O)c1,?,-1.8%,3.4,31.6µM*,-10.8%,.
COc1cc(C)c(CNCCc2c[nH]c3ccccc23)cc1C,?,-12.5%,7.5,?,22.4µM*,39.8µM*
CCCN1CCc2cc(O)cc3c2C1Cc1ccc(O)c(O)c1-3 (centres undefined),.,.,.,0.316µM*,.,.
CN(C)c1ccc(/C=C/C=C/c2sc3ccccc3[n+]2C)cc1,?,5.9%,-13.4,?,?,?
CCN(CC)c1ccc(C=C2C(=O)N(C)C(=S)N(C)C2=O)o1,-25.3%,35.5%,-26.8,20µM*,-30.1%,?
Cc1ccc(S(=O)(=O)NP(=O)(Oc2ccccc2)Oc2ccccc2)cc1,18.4%,-13.6%,.,56.2µM*,?,-22.8%
CCC(COC(=O)c1cc(OC)c(OC)c(OC)c1)(c1ccccc1)N(C)C (centres undefined),-7.0%,-16.4%,10.7,-44.7%[2.33 µM],50.1µM*!,-38.0%
SMILES,HP1b chromo inh,PLK1 PBD inh,PI5P4K alpha inh,G9a block,JMJD2A Tudor inh,BAZ2B block
NC(Cc1nc2ccccc2[nH]1)c1ccc(Cl)cc1 (centres undefined),10.9%,-3.1%,-7.0,39.8µM*,-24.6%,-24.9%
Cc1[nH]c(=S)c(C#N)c2c1CCCC2,39.3%,26.7µM*,-27.9,1.78µM*,20µM*,?
O=C/C=C/c1ccccc1,28.0%,-5.4%,6.8,22.4%[59 µM],-17.0%,.
COc1ccc([N+](=O)[O-])cc1N=Cc1c(O)n(CCc2ccccc2)c(=O)n(C(C)C)c1=O,-7.3%,-3.4%,-6.0,?,?,?
COc1cccc(CNCCc2c[nH]c3ccccc23)c1,-24.9%,4.4%,2.2,20.5%[2.33 µM],3.55µM*,79.4µM*
O=Nc1c(O)c2ccccc2c2ccccc12,?,-0.9%,0.4,.,56.2µM*,.
NC(N)=Nc1ccc2[nH]c3c(c2c1)C[C@@]1(O)[C@H]2Cc4ccc(O)c5c4[C@@]1(CCN2CC1CC1)[C@H]3O5,?,0.947µM*,?,1.26µM*,3.55µM*,25.1µM*
O=C(CCn1c(=O)oc2ccccc21)N1CCN(C(c2ccccc2)c2ccccc2)CC1,26.3%,-3.5%,2.8,?,-23.3%,-4.0%
Cc1ccc(NC(=O)COC(=O)CCc2c[nH]c3ccccc23)cc1[N+](=O)[O-],-22.6%,-11.6%,0.1,39.8µM*,?,?
O=c1[nH]c(=S)[nH]c(O)c1/C=N/N1CCOCC1,52.9%,0.9%,-14.5,50.1µM*,6.3%,0.1%
CC1(C)C(O)CC(O)[C@]2(C)C1CC(O)[C@]1(C)C2CC[C@@]2(C)C(c3ccoc3)CC3OC312 (some centres undefined),.,.,.,-13.6%[2.33 µM],.,.
CCOc1c(Cl)cc(CNCCc2c[nH]c3ccccc23)cc1OC,-0.2%,0.1%,8.5,?,?,?
CCN1C[C@@]2(COC)[C@H]3[C@@H](OC)[C@H]4C1[C@@]3([C@H](OC)C[C@@H]2O)[C@H]1C[C@@]2(O)[C@@H](OC(=O)c3ccccc3)[C@@H]1[C@@]4(OC(C)=O)[C@H](O)[C@@H]2OC,.,.,.,10.9%[21.5 µM],.,.
c1ccc(C2CNCc3ccccc32)cc1 (centres undefined),.,.,.,21.0%[59 µM],.,.
O=c1c2cc([N+](=O)[O-])ccc2nc(CN2CCOCC2)n1-c1ccccc1F,.,.,.,2.82µM*,.,-35.9%
CC1=NNC(=O)C1Cc1ccc(F)cc1 (centres undefined),46.5%,-8.2%,2.1,9.8%,5.8%,-4.6%
CC(=O)OCC(=O)[C@@H]1CC[C@H]2[C@H]3CC[C@H]4C[C@@H](O)CC[C@]4(C)[C@@H]3C(=O)C[C@@]12C,.,.,.,1.6%[5.15 µM],.,.
CCOC(=O)c1c(-n2c(C)cc(C=C3C(=O)NC(=S)NC3=O)c2C)sc2c1CCCC2,-7.2%,0.299µM*,-63.3*,?,?,?
COc1ccc(C2=NCC(=S)Nc3ccc(Cl)cc32)cc1OC,14.9%,-2.7%,11.2,.,-19.6%,.
CN1CCCC2(CCN(C(=O)c3csnn3)CC2)C1,.,.,.,-3.3%[12.7 µM],.,.

# Screens: PubChem BioAssay, National Center for Advancing Translational Sciences (NCATS)
